Data published in PubChem BioAssay (Tox21).
Values without a mark were called inactive. Results filed as inconclusive are left out. A call without a number means that no potency is given here. Calls of active or inactive are those of the source. Unless noted, calls follow the shape of the dose curve; as a rule, active = well fitted curve in the direction sought with a large enough effect in the repeat runs; inconclusive = weak or mixed curves; inactive = no such curve, though single readings can be large; an effect the other way counts as inactive or inconclusive.

How the values were obtained:
[1] = qHTS assay for small molecule agonists of the p53 signaling pathway (AID 651631; calls by dose curve; also: nearly all actives have a fitted effect of over 15% in size; also: potency is read from the fitted curve at half-maximal effect)
Summary of the method: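 Quantitative high-throughput format: 4,000 p53RE-bla HCT-116 cells/well, 5 h pre-incubation, 16 h compound exposure at 37 °C, 2 h room-temperature substrate step, fluorescence intensity measured.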

[2] = qHTS assay for small molecules that induce genotoxicity in human embryonic kidney cells expressing luciferase-tagged ATAD5 (AID 651632); also: nearly all actives have a fitted effect of over 15% in size
Summary of the method: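 Increased luciferase signal from ATAD5-tagged reporter cells indicates DNA-damage-driven ATAD5 induction. HEK293T cells are treated for 16 hr at 37C before detection with Amplite.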

[3] = qHTS assay for small molecule agonists of the p53 signaling pathway - cell viability (AID 651633; calls by dose curve; also: nearly all actives have a fitted effect of over 30% in size; also: potency is read from the fitted curve at half-maximal effect)
Summary of the method: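 p53RE-bla cells, seeded at 4,000 per well and rested 5 h at 37 C/5% CO2, received compounds in DMSO for 16 h at 37 C. CellTiter-Glo was then added, and luminescence was read after 30 min at room temperature to gauge cytotoxicity.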

[4] = qHTS assay for small molecules that induce genotoxicity in human embryonic kidney cells expressing luciferase-tagged ATAD5 - cell viability (AID 651634; calls by dose curve; also: nearly all actives have a fitted effect of over 25% in size; also: potency is read from the fitted curve at half-maximal effect)
Summary of the method: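 Cytotoxicity counterscreen in HEK293T cells bearing an ATAD5-luciferase reporter: live-cell protease activity measured by CellTiter-Fluor fluorescence after 15.5 hr compound exposure.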

[5] = qHTS assay for small molecule disruptors of the mitochondrial membrane potential - cell viability (AID 720634; calls by dose curve;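 also: human HepG2 liver cancer cells; series mostly up to about 83 µM; nearly all actives have a fitted effect of over 20% in size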)
Summary of the method: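 After overnight attachment at 37 C, HepG2 cells received compound or DMSO vehicle for 1 hr. Viability is then taken from ATP-driven luminescence following a 30 min room-temperature CellTiter-Glo step.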

[6] = qHTS assay for small molecule disruptors of the mitochondrial membrane potential (AID 720635); also: potency is read from the fitted curve at half-maximal effect
Summary of the method: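 HepG2 cells (2,000/well) attached overnight at 37C, then took compound for 1 hr at 37C, 5% CO2. Mito-MPS dye was added for 30 min; fluorescence was read at 490/535 nm (monomers) and 540/590 nm (aggregates).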

[7] = qHTS assay to test for compound auto fluorescence at 535 nm (green) in HepG2 cells (AID 720675)
[8] = qHTS assay to test for compound auto fluorescence at 460 nm (blue) in HEK293 cells (AID 720678)
Summary of the method: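 HEK293 cells (2,000 per well, medium with 10% dialyzed FBS) attached for 4-5 hr at 37C, then received compound and stood overnight at 37C, 5% CO2. Blue fluorescence was read at Ex/Em 405/460 nm and expressed relative to triamterene.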

[9] = qHTS assay to test for compound auto fluorescence at 590 nm (red) in HEK293 cells (AID 720679)
Summary of the method: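 HEK293 cells (2,000/well, medium with 10% dialyzed FBS) attached for 4-5 hr at 37C, received 23 nL compound and were incubated overnight at 37C, 5% CO2. Red fluorescence was then read at 540/590nm Ex/Em, referenced to Rose Bengal sodium.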

[10] = qHTS assay to test for compound auto fluorescence at 590 nm (red) in HepG2 cells (AID 720674)
Summary of the method: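 Compound auto-fluorescence is scored relative to Rose Bengal sodium, measured at 540/590 nm in live HepG2 cultures after 1 hr compound contact (37 C, 5% CO2).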

Compound	Potency [1]	Potency [2]	Potency [3]	Potency [4]	Potency [5]	Potency [6]	outcome [7]	Potency [8]	outcome [9]	outcome [10]	fluorescence, relative to Rose Bengal [10]	fluorescence, % of fluorescein control [7]	fluorescence, % of triamterene [8]	fluorescence, % of fluorescent control [9]
FC(F)(F)c1ccccc1Cl	inactive	inactive	inactive	inactive	inactive	inactive	inactive	inactive	inactive					
CC1CC(C)C(=O)C1=O (configuration not stated)	inactive	inactive	inactive	inactive	inactive	inactive	inactive	inactive	inactive	inactive				
Cc1cc(C)cc(N)c1	inactive	inactive	inactive	inactive	inactive	inactive	inactive		inactive	inactive				
c1csc(SSc2cccs2)c1	inactive	inactive	inactive	inactive	inactive	inactive	inactive	inactive	inactive	inactive				
CCOC(=O)[C@H](CCc1ccccc1)N[C@@H](C)C(=O)N(CC(=O)O)C1Cc2ccccc2C1	inactive	inactive	inactive	inactive	inactive	inactive	inactive		inactive	inactive				
CC(C)Nc1cccnc1N1CCN(C(=O)c2cc3cc(NS(C)(=O)=O)ccc3[nH]2)CC1	inactive	inactive	inactive	inactive	inactive	26.6 µM (active)	inactive	inactive	inactive	inactive				
Cc1cccc(N(C)C(=S)Oc2ccc3c(c2)CCC3)c1	inactive	inactive	inactive	inactive	inactive		inactive	inactive		inactive				
Cc1[nH]cnc1CN1CCc2c(c3ccccc3n2C)C1=O	inactive	inactive	inactive	inactive	inactive	inactive	inactive	inactive	inactive	inactive				
O=C1NCCN1CCO	inactive	inactive	inactive	inactive	inactive	inactive	inactive	inactive	inactive	inactive				
CC(C)(O)c1ccc(CNC(=O)c2cccnc2Oc2ccc3nonc3c2)cc1	inactive	inactive	inactive	inactive	inactive	inactive	inactive	inactive	inactive	inactive				
CCCCCC[C@@H](O)C/C=C\CCCCCCCC(=O)OCC(O)CO (some centres not stated)	inactive	inactive	inactive	inactive	inactive		inactive	inactive		inactive				
C=C1c2cccc(O)c2C(O)=C2C(=O)[C@]3(O)C(O)=C(C(N)=O)C(=O)[C@@H](N(C)C)[C@@H]3[C@@H](O)[C@H]12	inactive	inactive	inactive	inactive	inactive	inactive					-0.284% [at 18.6 µM]	-0.0181% [at 18.6 µM]	1.67% [at 18.6 µM]	0.604% [at 18.6 µM]
C[C@@H](O[C@H]1OCCN(Cc2n[nH]c(=O)[nH]2)[C@H]1c1ccc(F)cc1)c1cc(C(F)(F)F)cc(C(F)(F)F)c1	29.8 µM (active)	inactive	23.7 µM (active)	23.7 µM (active)	inactive		inactive	inactive	inactive	inactive				
O=C(O)CCC(=O)C(=O)O	inactive	inactive	inactive	inactive	inactive	inactive	inactive	inactive	inactive					
CCCCCCCCCI	inactive	inactive	inactive	inactive	inactive	inactive	inactive	inactive	inactive	inactive				
Cc1ccco1	inactive	inactive	inactive	inactive	inactive	inactive	inactive	inactive	inactive	inactive				
CCOC(=O)/C=C/C(=O)OCC	inactive	inactive		inactive	inactive	inactive	inactive	inactive	inactive	inactive				
COc1cc(N)c(Cl)cc1C(=O)NC1CCN(CCCOc2ccc(F)cc2)CC1OC (configuration not stated)	inactive	inactive		inactive	inactive							-0.0882% [at 18.6 µM]	-0.493% [at 18.6 µM]	0.102% [at 18.6 µM]
O=C(O)c1ccc(OCCCOc2ccc(C(=O)O)cc2)cc1	inactive	inactive		inactive	inactive	inactive	inactive	inactive	inactive	inactive				
NCCNCCO	inactive	inactive	inactive		inactive	inactive	inactive	inactive	inactive					
C/C=C(/C(=C/C)c1ccc(O)cc1)c1ccc(O)cc1	3.2 µM (active)	inactive			inactive	9.02 µM (active)					0.479% [at 18.6 µM]	0.154% [at 18.6 µM]		0.023% [at 18.6 µM]
CCC(C)COC(=O)CC(C)C (configuration not stated)	inactive	inactive	inactive	inactive	inactive		inactive		inactive	inactive				
Brc1cc2ccccc2c2ccccc12	inactive	inactive	inactive	inactive	inactive		inactive		inactive	inactive				
